The source of these data is PubChem BioAssay (NCI).

This is part of a sample that, as a whole, favours compounds with a hit. Of some 79,000 tested, about 15% had one in any assay. Unmarked numbers belong to inactive results. Calls of active or inactive are those of the source. Cut-off read from the data, not from the text of the source: active = growth inhibition above about 70%; inactive = the rest.

A short description of assay [1]: NCI Yeast Anticancer Drug Screen. Data for the rad50 strain (AID 155).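 Note: 0% = growth of vehicle-only cultures of the same strain.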 Particulars: S. cerevisiae rad50 strain growth inhibition; at 50.0 µM; active compounds read high. Summed up:
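Yeast carrying a defined DNA repair defect were exposed to test compounds, and growth was compared with vehicle-treated controls to give percent inhibition.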

The nature of assay [2]: NCI Yeast Anticancer Drug Screen. Data for the mec2-1 strain (AID 157). Particulars: S. cerevisiae mec2-1 strain, at 50.0 µM, active compounds read high. Summed up: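 Compounds were applied to mec2-1 yeast cells. Their growth was then compared with that of vehicle-treated cultures to give growth inhibition.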
Assay [3] in a line: NCI Yeast Anticancer Drug Screen. Data for the sgs1 mgt1 strain (AID 161).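 Note: 0% = growth of cultures given vehicle only.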 Particulars: S. cerevisiae sgs1 mgt1 strain, at 50.0 µM, active compounds read high. Summed up:
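Compounds are added to genetically altered yeast, and growth is compared with cultures given vehicle alone to give percent inhibition.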

Assay [4] can be described thus: NCI Yeast Anticancer Drug Screen. Data for the cln2 rad14 strain (AID 165).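 Note: 0% = growth equal to vehicle treated cultures.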 The settings on record: S. cerevisiae cln2 rad14 strain, at 50.0 µM, active compounds read high. The method, boiled down:
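Strain: cln2 rad14 yeast, altered in cell cycle control and DNA damage repair. Read-out: growth inhibition vs vehicle.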

The nature of assay [5]: NCI Yeast Anticancer Drug Screen. Data for the bub3 strain (AID 167). The settings on record: S. cerevisiae bub3 mutant strain, at 50.0 µM, active compounds read high. Summed up:
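Compounds were applied to a genetically altered yeast strain carrying a cell-cycle control defect. Growth inhibition was scored against vehicle-treated controls.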

Assay [6] in a line: NCI Yeast Anticancer Drug Screen. Data for the mlh1 rad18 strain (AID 175). Particulars: S. cerevisiae mlh1 rad18 strain growth inhibition; at 50.0 µM; active compounds read high. The method, boiled down:
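A repair-deficient yeast strain is exposed to test compound, and growth is scored relative to vehicle-treated controls.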

For `Cc1ccc(S(=O)(=O)OC2C3C4CCC5C3SC3C5C4C23)cc1` (stereo not given), the growth inhibition in assay [1] was -5.3%; in assay [2], -21.1%; in assay [3] it was -3.65%; in assay [4], 5.8%; in assay [5], 6.6%; in assay [6] it was 1.1%.
Take `O=C1Oc2ccccc2C(=O)C1=Ic1ccccc1`: the growth inhibition in assay [1] was 31.3%; in assay [2], 52.9%; in assay [3], 73.6% (active); in assay [4] it was 51.3%; in assay [5] it was 38%; in assay [6] it was 56%.
For `CC1CN=C(c2c(O)ccc3ccccc23)S1` (stereo not given), the growth inhibition in assay [1] is 42.9%; in assay [2], 31.5%; in assay [3] it was 79.8% (active); in assay [4] it was 26.8%; in assay [5], 34.4%; in assay [6] it was 61.3%.
On to `CC1CC(C)OC(C)(c2ccccc2)O1` (stereo not given), for which the growth inhibition in assay [1] was 21.4%; in assay [2] it was -6%; in assay [3] it was -0.9%; in assay [4], -33.1%; in assay [5] it was -18.5%; in assay [6] it was 8.6%.
Turning to `O=C1C(=Nc2ccc(Cl)nc2)CC(c2ccccc2)N1c1ccc(Cl)nc1` (stereo not given), the growth inhibition in assay [1] is 7.9%; in assay [2], 9.25%; in assay [3], 16.1%; in assay [4] it was 22.4%; in assay [5], 3%; in assay [6] it was -4%.
For `Cc1ccc(S(=O)(=O)C(Cl)(SCl)Sc2ccccc2)cc1` (stereo not given), the growth inhibition in assay [1] was 64%; in assay [2], 41.2%; in assay [3], 74.9% (active); in assay [4], 47.3%; in assay [5], 46.4%; in assay [6] it was 77.9% (active).
For `O=S(=O)(CS(=O)(=O)N1CCCCC1)N1CCCCC1`, the growth inhibition in assay [1] was -3.8%; in assay [2] it was -5.4%; in assay [3], -3.4%; in assay [4], -9.7%; in assay [5], 6.7%; in assay [6], 0.95%.
For the molecule `COCC(O)CN1CCN(c2ccccc2OC)CC1` (stereo not given), the growth inhibition is -16.5% in assay [1]; -16.6% in assay [2]; -7.3% in assay [3]; -14.2% in assay [4]; 25.6% in assay [5]; -13.2% in assay [6].
As for `CC(C)C(=O)CC(c1ccc(Cl)cc1)N1N=C(C(C)C)CC1c1ccc(Cl)cc1` (stereo not given), the growth inhibition was 8.05% in assay [1]; 15.2% in assay [2]; 6.95% in assay [3]; -27.4% in assay [4]; 40% in assay [5]; 14.4% in assay [6].
In the case of `Cc1ccc(NC(=O)C(=O)CC(=O)c2c(C)n([O-])c3ccccc3[n+]2=O)cc1C`, the growth inhibition is -6.2% in assay [1]; -1.55% in assay [2]; 1.25% in assay [3]; 9.35% in assay [4]; 0.2% in assay [5]; 11.9% in assay [6].
Regarding `Clc1ccc2c(c1)C1Oc3ccc(Cl)cc3C(O2)O1`, the growth inhibition in assay [1] is -5.5%; in assay [2], -24.5%; in assay [3], 1%; in assay [4] it was -14.3%; in assay [5] it was -6.4%; in assay [6], -2.3%.
Regarding `Cc1ccc(S(=O)(=O)/N=C/C=P(c2ccccc2)(c2ccccc2)c2ccccc2)cc1`, the growth inhibition in assay [1] was 11.4%; in assay [2] it was 7.45%; in assay [3], -22.1%; in assay [4], -19%; in assay [5], -2.1%; in assay [6], -3.65%.
Turning to `O=c1cc(O)nc(CO)[nH]1`, the growth inhibition was -4.15% in assay [1]; -5.75% in assay [2]; -41.9% in assay [3]; -14.7% in assay [4]; 3.9% in assay [5]; 2.6% in assay [6].
As for `Cc1nc2c(c(-c3ccc(Cl)cc3)n1)Cc1c(ccc3ccccc13)O2`, the growth inhibition in assay [1] was -15.4%; in assay [2], -5.9%; in assay [3] it was -9.2%; in assay [4], -0.1%; in assay [5] it was -28.8%; in assay [6] it was -19%.
Consider `CC1(C)OC2OC(C3CC3)C(OCc3ccccc3)C2O1` (stereo not given), for which the growth inhibition is -4.35% in assay [1]; -1.05% in assay [2]; -7.55% in assay [3]; -16% in assay [4]; -10.7% in assay [5]; -6.5% in assay [6].
Take `CCCCNc1c(C(=O)N2CCCCC2)cnc2c1cnn2CC`: the growth inhibition in assay [1] was -3.15%; in assay [2], 1.8%; in assay [3] it was 26.2%; in assay [4], -13.9%; in assay [5], 46.8%; in assay [6], 1.05%.
For `[O-]c1on[n+](-c2ccccc2)c1CN1CCOCC1`, the growth inhibition was -8.2% in assay [1]; -8.35% in assay [2]; -9.9% in assay [3]; -45% in assay [4]; 8.1% in assay [5]; -3.05% in assay [6].
For `COc1ccc(-c2c3c([nH]c(=S)c2C#N)CCC3)cc1`, the growth inhibition is 8.65% in assay [1]; 4.5% in assay [2]; 33% in assay [3]; 22.7% in assay [4]; 28.7% in assay [5]; 34.4% in assay [6].
Regarding `NCCCn1c2ccccc2c2cnccc21`, the growth inhibition in assay [1] was 7.2%; in assay [2], 4.15%; in assay [3], 2.15%; in assay [4], -6.65%; in assay [5], 1.05%; in assay [6] it was -20.2%.
Regarding `O=S(=O)(O)c1cccc2ccc(O)cc12`, the growth inhibition in assay [1] is -4.05%; in assay [2], -4.1%; in assay [3] it was -2.05%; in assay [4], -36.8%; in assay [5], -11.1%; in assay [6], 43.6%.
